Assay results: PubChem BioAssay (Tox21)
Results filed as inconclusive are left out. Where a call stands in place of a potency, no number is given. A number with no mark means an inactive call. Active and inactive are the calls of the source. Calls follow the shape of the dose curve; as a rule, active = well fitted curve in the direction sought with a large enough effect in the repeat runs; inconclusive = weak or mixed curves; inactive = no such curve, though single readings can be large; an effect the other way counts as inactive or inconclusive.

Key:
[1] = molecular target: Cytochrome P450 2C19 (Homo sapiens) (UniProt P33261); assay: Cytochrome P450 Family 2 Subfamily C Member 19 (CYP2C19) small molecule antagonists: luciferase reporter qHTS assay (AID 1671197); also: nearly all actives have a fitted effect of over 65% in size; also: potency is read from the fitted curve at half-maximal effect; as to activity change, negative = inhibition: series mostly up to about 120 µM
Summary of the method: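 Inhibition of CYP2C19 was scored from loss of luminescence in a P450-Glo proluciferin substrate assay, NADPH-started and run 1 h at 37C, with ketoconazole as positive control.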

[2] = molecular target: Voltage-gated inwardly rectifying potassium channel KCNH2 (Homo sapiens) (UniProt Q12809); assay: Human Ether-a-go-go-Related Gene (hERG) channel small molecule antagonists: fluorescence cell-based qHTS assay (AID 1671200); also: series mostly up to about 77 µM; nearly all actives have a fitted effect of over 50% in size
Summary of the method: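 Thallium flux as potassium surrogate: FluxOR II dye loaded 1 h at room temperature into hERG-expressing U2OS cells, then stimulus buffer added after 10 min. Kinetic 480 nm excitation/540 nm emission read, 2 min.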

[3] = molecular target: Cytochrome P450 3A4 (Homo sapiens) (UniProt P08684); assay: Cytochrome P450 Family 3 Subfamily A Member 4 (CYP3A4) small molecule antagonists: luciferase reporter qHTS assay (AID 1671201); also: nearly all actives have a fitted effect of over 50% in size; also: potency is read from the fitted curve at half-maximal effect; as to activity change, negative = inhibition: series mostly up to about 120 µM
Summary of the method: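 Recombinant human CYP3A4 converts a proluciferin substrate to luciferin over 1 h at room temperature after NADPH regeneration solution is added (compound preincubated 10 min); detection reagent stops reaction, luminescence read 20 min later as relative units.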

[4] = molecular target: Cytochrome P450 2C9 (Homo sapiens) (UniProt P11712); assay: Cytochrome P450 Family 2 Subfamily C Member 9 (CYP2C9) small molecule antagonists: luciferase reporter qHTS assay (AID 1671198); also: nearly all actives have a fitted effect of over 50% in size; also: potency is read from the fitted curve at half-maximal effect; as to activity change, negative = inhibition: series mostly up to about 120 µM
Summary of the method: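 P450-Glo proluciferin substrate with CYP2C9 enzyme; 10 min RT preincubation, then NADPH regeneration 1 h at 37C; luciferin detection reagent 20 min RT, luminescence in relative luminescence units.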

[5] = molecular target: Cytochrome P450 1A2 (Homo sapiens) (UniProt P05177); assay: Cytochrome P450 Family 1 Subfamily A Member 2 (CYP1A2) small molecule antagonists: luciferase reporter qHTS assay (AID 1671199); also: nearly all actives have a fitted effect of over 50% in size; also: potency is read from the fitted curve at half-maximal effect; as to activity change, negative = inhibition: series mostly up to about 120 µM
Summary of the method: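 Room-temperature CYP1A2 reaction with proluciferin substrate: compounds added from DMSO, 10 min preincubation, NADPH regeneration for 1 h. Luciferin detection reagent then added; luminescence recorded as RLU.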

Chain of Voltage-gated inwardly rectifying potassium channel KCNH2 (Homo sapiens) (Q12809 whole entry, looked up): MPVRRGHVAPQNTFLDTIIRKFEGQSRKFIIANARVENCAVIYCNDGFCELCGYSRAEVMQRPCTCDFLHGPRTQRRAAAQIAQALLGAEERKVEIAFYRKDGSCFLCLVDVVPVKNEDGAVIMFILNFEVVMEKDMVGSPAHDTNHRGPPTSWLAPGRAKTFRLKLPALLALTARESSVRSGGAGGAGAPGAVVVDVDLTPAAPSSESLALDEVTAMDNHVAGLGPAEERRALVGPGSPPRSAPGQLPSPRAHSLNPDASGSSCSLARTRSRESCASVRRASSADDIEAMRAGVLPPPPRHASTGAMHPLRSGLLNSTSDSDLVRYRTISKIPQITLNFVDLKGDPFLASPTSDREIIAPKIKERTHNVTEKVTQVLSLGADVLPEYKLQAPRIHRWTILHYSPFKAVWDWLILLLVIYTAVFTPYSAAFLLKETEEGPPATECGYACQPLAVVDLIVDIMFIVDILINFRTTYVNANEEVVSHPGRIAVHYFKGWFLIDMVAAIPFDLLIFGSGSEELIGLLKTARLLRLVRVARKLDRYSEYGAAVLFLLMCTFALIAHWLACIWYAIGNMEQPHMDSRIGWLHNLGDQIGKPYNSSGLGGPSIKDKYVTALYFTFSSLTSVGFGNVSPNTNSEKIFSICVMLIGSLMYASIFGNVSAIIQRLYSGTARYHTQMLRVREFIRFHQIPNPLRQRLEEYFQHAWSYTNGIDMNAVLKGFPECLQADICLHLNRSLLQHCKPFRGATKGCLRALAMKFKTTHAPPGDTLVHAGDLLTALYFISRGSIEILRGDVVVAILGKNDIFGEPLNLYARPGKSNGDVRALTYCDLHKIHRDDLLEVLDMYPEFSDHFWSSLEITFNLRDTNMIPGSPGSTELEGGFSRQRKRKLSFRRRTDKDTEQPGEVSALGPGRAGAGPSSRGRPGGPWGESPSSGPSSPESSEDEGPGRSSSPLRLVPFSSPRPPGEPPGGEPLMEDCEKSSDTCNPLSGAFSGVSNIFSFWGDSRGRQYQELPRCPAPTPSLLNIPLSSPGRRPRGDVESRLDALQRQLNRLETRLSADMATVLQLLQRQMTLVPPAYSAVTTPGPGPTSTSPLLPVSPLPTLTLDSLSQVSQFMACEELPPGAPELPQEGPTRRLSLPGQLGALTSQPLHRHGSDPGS
Chain of Cytochrome P450 3A4 (Homo sapiens) (P08684 whole entry, looked up): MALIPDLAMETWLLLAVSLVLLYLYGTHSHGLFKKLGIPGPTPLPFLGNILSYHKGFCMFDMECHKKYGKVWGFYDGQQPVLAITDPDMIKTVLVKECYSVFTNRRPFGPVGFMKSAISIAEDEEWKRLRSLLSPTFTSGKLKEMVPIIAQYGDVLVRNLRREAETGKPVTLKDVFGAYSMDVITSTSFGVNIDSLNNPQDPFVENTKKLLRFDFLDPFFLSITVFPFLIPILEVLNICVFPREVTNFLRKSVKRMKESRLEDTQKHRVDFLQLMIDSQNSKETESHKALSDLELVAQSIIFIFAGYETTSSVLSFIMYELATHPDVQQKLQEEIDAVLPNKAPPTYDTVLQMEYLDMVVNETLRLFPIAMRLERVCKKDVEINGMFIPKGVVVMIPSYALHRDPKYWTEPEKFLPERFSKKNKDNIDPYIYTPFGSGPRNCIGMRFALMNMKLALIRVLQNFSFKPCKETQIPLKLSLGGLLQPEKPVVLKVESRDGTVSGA
Chain of Cytochrome P450 1A2 (Homo sapiens) (P05177 whole entry, looked up): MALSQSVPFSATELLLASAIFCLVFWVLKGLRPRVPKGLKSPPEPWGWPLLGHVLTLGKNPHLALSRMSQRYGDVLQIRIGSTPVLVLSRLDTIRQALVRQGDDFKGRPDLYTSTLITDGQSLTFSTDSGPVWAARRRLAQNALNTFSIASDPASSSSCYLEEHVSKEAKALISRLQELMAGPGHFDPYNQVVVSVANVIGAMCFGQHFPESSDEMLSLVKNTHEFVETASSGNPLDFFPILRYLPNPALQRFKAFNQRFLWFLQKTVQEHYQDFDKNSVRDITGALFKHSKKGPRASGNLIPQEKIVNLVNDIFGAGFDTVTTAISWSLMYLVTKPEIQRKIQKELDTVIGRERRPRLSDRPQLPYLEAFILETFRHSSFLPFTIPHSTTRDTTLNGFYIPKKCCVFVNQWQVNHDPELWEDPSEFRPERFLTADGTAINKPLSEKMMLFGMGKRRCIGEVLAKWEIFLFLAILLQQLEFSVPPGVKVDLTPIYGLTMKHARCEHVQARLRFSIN
Chain of Cytochrome P450 2C9 (Homo sapiens) (P11712 whole entry, looked up): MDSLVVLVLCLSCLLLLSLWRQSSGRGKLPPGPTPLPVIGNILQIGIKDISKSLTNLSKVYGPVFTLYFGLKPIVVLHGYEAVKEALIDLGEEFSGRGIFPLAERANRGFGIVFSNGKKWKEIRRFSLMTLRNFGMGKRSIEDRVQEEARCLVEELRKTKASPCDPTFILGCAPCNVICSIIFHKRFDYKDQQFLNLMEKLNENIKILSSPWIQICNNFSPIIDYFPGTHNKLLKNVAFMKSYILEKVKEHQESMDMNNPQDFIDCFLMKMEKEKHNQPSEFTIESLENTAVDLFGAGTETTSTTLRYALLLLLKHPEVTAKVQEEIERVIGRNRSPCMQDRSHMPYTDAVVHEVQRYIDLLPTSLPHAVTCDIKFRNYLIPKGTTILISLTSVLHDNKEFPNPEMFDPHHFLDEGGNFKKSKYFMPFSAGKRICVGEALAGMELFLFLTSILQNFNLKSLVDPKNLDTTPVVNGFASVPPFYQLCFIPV
Chain of Cytochrome P450 2C19 (Homo sapiens) (P33261 whole entry, looked up): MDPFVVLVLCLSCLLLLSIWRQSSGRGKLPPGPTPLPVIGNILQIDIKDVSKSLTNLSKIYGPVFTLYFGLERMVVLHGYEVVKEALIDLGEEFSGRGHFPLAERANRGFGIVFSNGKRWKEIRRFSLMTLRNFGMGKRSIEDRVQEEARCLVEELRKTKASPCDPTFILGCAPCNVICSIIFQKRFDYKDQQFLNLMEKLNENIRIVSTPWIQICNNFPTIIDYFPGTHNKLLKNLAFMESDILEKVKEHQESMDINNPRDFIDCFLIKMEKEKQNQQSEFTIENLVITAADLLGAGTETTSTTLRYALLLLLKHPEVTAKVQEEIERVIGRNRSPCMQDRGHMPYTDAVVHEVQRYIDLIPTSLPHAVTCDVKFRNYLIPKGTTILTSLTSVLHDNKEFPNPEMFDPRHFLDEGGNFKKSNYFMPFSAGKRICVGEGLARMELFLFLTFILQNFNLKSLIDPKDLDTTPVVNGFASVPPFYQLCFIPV

Structure (SMILES): CC12CCC(C(=O)C1=O)C2(C)C (stereo unspecified)
- Potency [1]: inactive
- Potency [2]: inactive
- Potency [3]: inactive

Structure (SMILES): O=C(O)CC(C(=O)O)S(=O)(=O)O (stereo unspecified)
- Potency [1]: 8.94 µM (active)
- Potency [3]: inactive

Structure (SMILES): CCCC(=O)O[C@]1(C(=O)CC)CC[C@H]2[C@@H]3CCC4=CC(=O)CC[C@]4(C)[C@H]3[C@@H](O)C[C@@]21C
- Potency [4]: 15.5 µM (active)
- Potency [5]: inactive
- Potency [2]: inactive

Structure (SMILES): CC(=O)NC(=O)c1ccccc1O
- Potency [1]: inactive
- Potency [2]: inactive
- Potency [3]: inactive

Structure (SMILES): CCCCOC(=O)CCC(C)=O
- Potency [1]: inactive
- Potency [2]: inactive
- Potency [3]: inactive

Structure (SMILES): C[N+]1(C)[C@@H]2CC(OC(=O)[C@H](CO)c3ccccc3)C[C@H]1[C@@H]1O[C@@H]12 (stereo partly specified)
- Potency [1]: inactive
- Potency [3]: inactive

Structure (SMILES): CCCC[N+](C)(CCCC)CCCC
- Potency [1]: inactive
- Potency [5]: inactive
- Potency [2]: inactive
- Potency [3]: inactive

Structure (SMILES): COc1cc2c(cc1OC)-c1cc3ccc(OC)c(OC)c3c[n+]1CC2
- Potency [4]: inactive
- Potency [5]: 35.9 µM (active)
- Potency [2]: inactive

Structure (SMILES): CCOC(=O)C(=O)CCCCCCl
- Potency [1]: 17.4 µM (active)
- Potency [2]: inactive
- Potency [3]: inactive

Structure (SMILES): CCOc1ccc2nc(S(N)(=O)=O)sc2c1
- Potency [1]: inactive
- Potency [5]: 4.07 µM (active)
- Potency [3]: inactive

Structure (SMILES): CC(C#N)(CCC(=O)O)N=NC(C)(C#N)CCC(=O)O (stereo unspecified)
- Potency [1]: inactive
- Potency [5]: inactive
- Potency [2]: inactive
- Potency [3]: inactive

Structure (SMILES): N[C@@H](CCC(=O)O)C(=O)O
- Potency [1]: 71 µM (active)
- Potency [3]: inactive

Structure (SMILES): C=COC(=O)C(C)(CC)CCC(C)C (stereo unspecified)
- Potency [4]: inactive
- Potency [5]: inactive
- Potency [2]: inactive

Structure (SMILES): CCCn1cc[n+](C)c1C
- Potency [1]: inactive
- Potency [2]: inactive
- Potency [3]: inactive

Structure (SMILES): Cc1ccc(C(=O)c2ccc(CC(=O)O)n2C)cc1
- Potency [1]: inactive
- Potency [5]: inactive
- Potency [2]: inactive
- Potency [3]: inactive

Structure (SMILES): CNCCO
- Potency [1]: inactive
- Potency [3]: inactive

Structure (SMILES): CCN(Cc1ccccc1)c1ccccc1
- Potency [1]: 1.76 µM (active)
- Potency [5]: 35.1 µM (active)
- Potency [3]: inactive

Structure (SMILES): CC1=C(C/C=C(\C)CCC[C@H](C)CCC[C@H](C)CCCC(C)C)C(=O)c2ccccc2C1=O
- Potency [1]: inactive
- Potency [2]: inactive
- Potency [3]: inactive

Structure (SMILES): FB(F)F
- Potency [4]: inactive
- Potency [5]: inactive
- Potency [2]: inactive

Structure (SMILES): CC(C)(C)C(=O)Oc1ccc(S(=O)(=O)Nc2ccccc2C(=O)NCC(=O)O)cc1
- Potency [1]: inactive
- Potency [5]: inactive
- Potency [2]: inactive
- Potency [3]: inactive

Structure (SMILES): CCC1C(=O)OCC1Cc1cncn1C (stereo unspecified)
- Potency [1]: inactive
- Potency [5]: inactive
- Potency [3]: 11 µM (active)

Structure (SMILES): O=C(O)CNC(=O)c1ccc(CO)o1
- Potency [1]: inactive
- Potency [2]: inactive
- Potency [3]: inactive

Structure (SMILES): NC(=O)N1c2ccccc2CC(=O)c2ccccc21
- Potency [4]: inactive
- Potency [5]: 3.23 µM (active)
- Potency [2]: inactive

Structure (SMILES): C=C(C)C(=O)OCC(O)CO (stereo unspecified)
- Potency [1]: inactive
- Potency [2]: inactive
- Potency [3]: inactive

Structure (SMILES): Clc1cc(Cl)c(Cl)nc1Cl
- Potency [1]: inactive
- Potency [2]: inactive
- Potency [3]: inactive

Structure (SMILES): CCN1CCOCC1
- Potency [1]: 22 µM (active)
- Potency [5]: 39.2 µM (active)
- Potency [3]: inactive

Structure (SMILES): O=C(O)CNC(=O)c1ccccc1
- Potency [1]: inactive
- Potency [5]: inactive
- Potency [3]: inactive

Structure (SMILES): CCOc1ccccc1OCC
- Potency [1]: 71 µM (active)
- Potency [2]: inactive

Structure (SMILES): CCCCCC(=O)OCCc1ccccc1
- Potency [2]: inactive
- Potency [3]: inactive

Structure (SMILES): CC1OC1C1CCC2(C)OC2C1 (stereo unspecified)
- Potency [5]: inactive
- Potency [2]: inactive

Structure (SMILES): C=COCC1CCC(COC=C)CC1 (stereo unspecified)
- Potency [4]: inactive
- Potency [5]: inactive
- Potency [2]: inactive
- Potency [3]: inactive

Structure (SMILES): Cc1ccc(C(=O)Nc2ccc(S(=O)(=O)O)c3cc(S(=O)(=O)O)cc(S(=O)(=O)O)c23)cc1NC(=O)c1cccc(NC(=O)Nc2cccc(C(=O)Nc3cc(C(=O)Nc4ccc(S(=O)(=O)O)c5cc(S(=O)(=O)O)cc(S(=O)(=O)O)c45)ccc3C)c2)c1
- Potency [4]: inactive
- Potency [2]: inactive
- Potency [3]: inactive

Structure (SMILES): CCN[C@@H]1C[C@H](N)[C@@H](OC2OC(CN)=CCC2N)[C@H](O)[C@H]1O[C@H]1OC[C@](C)(O)[C@H](NC)[C@H]1O (stereo partly specified)
- activity change, negative = inhibition [2]: -0.868% [at 0.29 µM]

Structure (SMILES): C1CCC2=NCCCN2CC1
- Potency [2]: inactive

Structure (SMILES): CC(C)NNC(=O)c1ccncc1
- Potency [5]: inactive
- Potency [2]: inactive
- Potency [3]: inactive

Structure (SMILES): Nc1ccn([C@@H]2O[C@H](CO)[C@@H](O)[C@@H]2O)c(=O)n1
- Potency [5]: inactive
- Potency [3]: inactive

Structure (SMILES): CCN[C@H]1C[C@H](C)S(=O)(=O)c2sc(S(N)(=O)=O)cc21
- Potency [4]: inactive
- Potency [2]: inactive
- Potency [3]: inactive

Structure (SMILES): Cc1c(N)c(=O)n(-c2ccccc2)n1C
- Potency [2]: inactive

Structure (SMILES): O=C1NC(=O)C2CC=CCC12 (stereo unspecified)
- Potency [2]: inactive

Structure (SMILES): CC(C)=CCC/C(C)=C/C#N
- Potency [2]: inactive
- Potency [3]: inactive

Structure (SMILES): COC(=O)C1=C(C)NC(C)=C(C(=O)OC(C)C)C1c1cccc2nonc12 (stereo unspecified)
- Potency [2]: inactive

Structure (SMILES): O=C(O)c1cc(C(=O)O)cc(C(=O)O)c1
- Potency [4]: inactive
- Potency [5]: inactive
- Potency [3]: inactive

Structure (SMILES): CN(C)[C@@H]1C(=O)C(C(=O)NCN2CCCC2)=C(O)[C@@]2(O)C(=O)C3=C(O)c4c(O)cccc4[C@@](C)(O)C3C[C@@H]12 (stereo partly specified)
- Potency [4]: inactive
- Potency [5]: 17.4 µM (active)
- Potency [2]: inactive
- Potency [3]: inactive

Structure (SMILES): CN(C)CCCCCCN(C)C
- Potency [2]: inactive

Structure (SMILES): CC(C)(C#N)Nc1nc(Cl)nc(NC2CC2)n1
- Potency [4]: inactive
- Potency [5]: 39.9 µM (active)
- Potency [3]: 20 µM (active)

Structure (SMILES): Nc1ccn([C@@H]2O[C@H](CO)[C@@H](O)C2O)c(=O)n1 (stereo partly specified)
- Potency [4]: inactive
- Potency [5]: inactive
- Potency [2]: inactive
- Potency [3]: inactive

Structure (SMILES): CCCCCCCCCC[N+](C)(C)[O-]
- Potency [4]: inactive
- Potency [5]: inactive
- Potency [2]: inactive
- Potency [3]: inactive

Structure (SMILES): CCCCCCCCCCCCCCC(=O)O
- Potency [4]: inactive
- Potency [5]: 35.7 µM (active)
- Potency [2]: inactive
- Potency [3]: inactive

Structure (SMILES): NO
- Potency [2]: inactive

Structure (SMILES): COc1cc(C)nc(-n2nc(C)cc2OC)n1
- Potency [2]: inactive

Structure (SMILES): O=S(=O)(O)c1cccc2c(S(=O)(=O)O)cccc12
- Potency [4]: 70.9 µM (active)
- Potency [2]: inactive
- Potency [3]: inactive

Structure (SMILES): CC1=NN(c2cc(S(=O)(=O)O)ccc2Cl)C(=O)C1N=Nc1ccccc1 (stereo unspecified)
- Potency [4]: inactive
- Potency [5]: inactive
- Potency [2]: inactive
- Potency [3]: inactive

Structure (SMILES): COc1cc(-c2ccc(=O)[nH]n2)ccc1OC(F)F
- Potency [4]: inactive
- Potency [2]: inactive

Structure (SMILES): c1ccc(Cc2ccccc2)cc1
- Potency [5]: 35.6 µM (active)
- Potency [2]: inactive
- Potency [3]: inactive

Structure (SMILES): CC(C)C[C@@H](N)C(=O)O
- activity change, negative = inhibition [2]: 1.04% [at 15.8 µM]

Structure (SMILES): Clc1cc(Cl)cc(Cl)c1
- Potency [4]: inactive
- Potency [5]: inactive
- Potency [2]: inactive
- Potency [3]: inactive

Structure (SMILES): O=S(=O)(O)c1cc(O)c(O)c(S(=O)(=O)O)c1
- Potency [2]: inactive
- Potency [3]: inactive

Structure (SMILES): CC(=O)C1CCCCC1=O (stereo unspecified)
- Potency [5]: inactive

Structure (SMILES): CCCCN1C=CN(C)C1
- activity change, negative = inhibition [2]: -0.505% [at 15.8 µM]

Structure (SMILES): CCC(C)(CCCC(C)C)OC(C)=O (stereo unspecified)
- Potency [4]: inactive
- Potency [5]: inactive
- Potency [2]: inactive
- Potency [3]: inactive

Structure (SMILES): CCCCCCC1CCC(=O)O1 (stereo unspecified)
- Potency [2]: inactive
- Potency [3]: inactive

Structure (SMILES): CC(=O)c1cnccn1
- Potency [4]: inactive
- Potency [5]: inactive
- Potency [3]: inactive

Structure (SMILES): O=S(=O)(O)c1cccc2ccccc12
- Potency [2]: inactive
- Potency [3]: inactive

Structure (SMILES): CCOC(=O)OC(C)OC1=C(C(=O)Nc2ccccn2)N(C)S(=O)(=O)c2ccccc21 (stereo unspecified)
- Potency [5]: inactive
- Potency [2]: inactive
- Potency [3]: inactive

Structure (SMILES): Nc1ccccn1
- Potency [2]: inactive

Structure (SMILES): NCCCC(N)(C(=O)O)C(F)F (stereo unspecified)
- Potency [2]: inactive
